Bioassay records deposited in PubChem by National Center for Advancing Translational Sciences (NCATS).
NS1 function inh: qHTS Assay for Inhibitors of Influenza NS1 Protein Function. Potency, µM (top dose mostly 46.1 µM), for inactives: at the highest dose activity, positive = more growth. actives 0.4% (n = 270,000); calls by dose curve; also: potency is read from the fitted curve at half-maximal effect; actives are rising curves; nearly all actives have a fitted effect of over 50% in size
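In this qHTS, NS1 from influenza A is expressed in budding yeast, where it slows growth. Cells are switched from glucose to 2% galactose medium (pH 6.0, -URA), treated with compound, and growth recovery is read at OD600.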
Shiga inhibitor: A qHTS for Small Molecule Inhibitors of Shiga Toxin; Vero cells, Shiga toxin protein synthesis inhibition reporter; actives 9.2% (n = 290,000); inhibition, % at 38.7 µM; in the data active = inhibition mostly above about 28%, no sharp cut-off; inactive = mostly below about 43%; also: 0% is about no effect
LmPK inh: qHTS Assay for Inhibitors of Leishmania Mexicana Pyruvate Kinase (LmPK); AID 1721, 2009; Potency, µM (doses to about 57.5 µM), for the others: at the top dose activity change, negative = inhibition, hits mostly inhibitors; Q27686; purified LmPK, Kinase-Glo ATP luminescence, 1 h; actives 0.37% (n = 290,000); also: potency is read from the fitted curve at half-maximal effect; % is scaled to controls: 0 for no effect and ±100 for the full control effect
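ATP generated from ADP (0.1 mM) and PEP (0.5 mM) by 0.1 nM LmPK over 1 h at room temperature (pH 7.2 imidazole buffer) was detected by coupled luciferase luminescence. Values were normalized to uninhibited and no-enzyme wells.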
Cycloheximide cs: Cycloheximide Counterscreen for Small Molecule Inhibitors of Shiga Toxin. cell reporter, cycloheximide protein synthesis inhibition counterscreen. max response, %. actives 12% (n = 300,000). AID 2314, 2010; in the data active = max response mostly above about 13%, no sharp cut-off; inactive = mostly below about 14%; also: read at 38.3 µM for the half of the compounds with a filed dose; 0% is about no effect
FBPA Giardia inh: qHTS Assay for Inhibitors of Fructose-1,6-bisphosphate Aldolase from Giardia Lamblia | actives 0.71% (n = 290,000) | Potency, µM (top dose mostly 59.6 µM), for inactives: at the highest dose activity, negative = inhibition, hits mostly inhibitors | A8B2U2 | purified Giardia FBPA; also: potency is read from the fitted curve at half-maximal effect; % is scaled to controls: 0 for no effect and ±100 for the full control effect; nearly all actives have a fitted effect of over 55% in size
Target sequence (A8B2U2 whole entry, looked up): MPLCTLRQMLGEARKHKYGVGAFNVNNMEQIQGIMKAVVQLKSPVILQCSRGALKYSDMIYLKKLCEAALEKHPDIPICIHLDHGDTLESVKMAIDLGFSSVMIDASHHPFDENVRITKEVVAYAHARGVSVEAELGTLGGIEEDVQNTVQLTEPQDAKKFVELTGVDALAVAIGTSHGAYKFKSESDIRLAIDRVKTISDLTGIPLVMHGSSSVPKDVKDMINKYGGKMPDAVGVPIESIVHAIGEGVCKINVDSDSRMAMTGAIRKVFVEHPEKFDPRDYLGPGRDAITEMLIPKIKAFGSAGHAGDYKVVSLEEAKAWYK
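40 nM FBPA preincubated 10 min at RT with compound (up to 57.5 uM final), then substrate plus GAPDH/TPI/NAD/arsenate coupling and diaphorase/resazurin added. Fluorescence read after 20 min at RT, 525/598 nm.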
Starred values were filed as active, the others as inactive; u = inconclusive; x = no result given; [ ] = dose if it differs, or a comment. This is a sample that favours compounds with a hit; in the whole collection about 14% have one here. Unless noted, calls follow the shape of the dose curve; as a rule, active = well fitted curve in the direction sought with a large enough effect; inconclusive = small, poorly fitted or top-dose-only effect, or another doubt; inactive = no such curve, though single readings can be large; an effect the other way counts as inactive or inconclusive.

SMILES	NS1 function inh	Shiga inhibitor	LmPK inh	Cycloheximide cs	FBPA Giardia inh
CC(=O)c1ccc2c(c1)Cc1cc(C(C)=O)ccc1-2	7%	134*	1%	31*	4%
N#C/C(=C\c1cc([N+](=O)[O-])c(N2CCOCC2)cc1N1CCOCC1)c1nc2ccccc2[nH]1	5%	-1	0%	0	-7%
CCC(C)NC(=O)c1ccc2c(SCC(=O)O)c3c(nc2c1)CCCC3 (centres undefined)	-3%	16	3%	-5	8%
CCOC(=O)c1[nH]c2ccc(C)cc2c1N	4%	61*	13µM*	27*	-19%
CC(C)(C)c1cc(-c2ccccc2)n[nH]1	-2%	34	5%	15*	4%
Cc1cc2nc(/C=C/c3cccnc3)[nH]c2cc1C	2%	40*	-6%	31*	-5%
CCn1c(CNC(=O)c2ccccc2F)nnc1SCC(=O)Nc1nncs1	12%	19	-15%	-6	u
Oc1ccc2oc3c(c2c1C=NCc1ccncc1)CCCC3	-32%	28	2%	-1	u
COc1ccc(-c2nc(CN3CCN(Cc4cccc(F)c4)CC3)c(C)o2)cc1	11%	1	6%	-5	-4%
Nc1ccc(N2CCCCCC2)cc1	3%	7	u	-2	11µM*
C/C(CC(=O)Nc1ccc(N(C)C)cc1)=N\NC(=O)c1ccc(Cl)cc1	-5%	32	3%	27*	-13%
O=c1c(Br)c(NCc2ccccc2)cnn1-c1ccc(F)cc1	-6%	40*	4%	26*	4%
Cc1cc(S(=O)(=O)N2CCCCC2)c(C)s1	-12%	-5	-7%	-4	19%
CCN1CCN(Cc2c(O)ccc3c2O/C(=C\C=C\c2ccccc2OC)C3=O)CC1	6%	97*	1%	57*	-18%
Nc1ccc2nc(C(F)(F)F)[nH]c2c1	0%	-6	-3%	0	u
NC(=O)COC(=O)c1ccc(-c2ccccc2)cc1	x	64*	-5%	17*	5%
O=c1c2c3c(sc2ncn1/N=C/c1ccco1)CCCC3	-14%	76*	0%	12	-2%
Cc1ccc(C(=O)NCCn2ccc3ccccc32)cc1[N+](=O)[O-]	x	80*	-1%[11.5 µM]	35*	-8%
CCCCC(=O)Nc1ccc2c(c1)oc1ccccc12	6%	73*	0%	25*	1%
CN1C(=O)C(=Cc2ccc(OCC(=O)Nc3ccccc3)cc2)C(=O)N(C)C1=O	4%	75*	8%	50*	x
Cc1ccccc1CSCC(=O)NCc1ccco1	-6%	36*	12%	21	-3%
C=CCn1c(-c2cccc(Cl)c2)n[nH]c1=S	-41%	-15	u	-4	5%
Cc1csc2c(N3CCN(C(=S)Nc4ccc(F)cc4F)CC3)ncnc12	-2%	6	1%	9	-10%
Cc1cc(C(=O)CSc2nnc(N)s2)c(C)n1Cc1ccco1	x	57*	-14%	39*	-6%
C/C(=N\NC(=O)c1ccc2c(c1)OCO2)c1ccc(NC(=O)CCCC(=O)O)cc1	-5%	57*	3%	34*	-4%
SMILES	NS1 function inh	Shiga inhibitor	LmPK inh	Cycloheximide cs	FBPA Giardia inh
Cc1cc(C(=O)Nc2ccccc2Cl)c2ccccc2n1	-11%	1	-6%	-1	7%
c1ccc(Nc2ncncc2-c2ccc3c(c2)OCO3)cc1	x	x	x	x	-5%
CCOc1ccc(N(CC(=O)Nc2cc(C)cc(C)c2)S(C)(=O)=O)cc1	2%	75*	4%	59*	-3%
Cn1c(-c2ccccc2)cc(=O)c2ccccc21	-21%	-5	-8%	2	-11%
COC(=O)c1ccc(C(/C=C/[C@@H](C)C(=O)NCc2ccccc2)NC(=O)OCc2ccccc2)cc1 (some centres undefined)	x	x	x	x	0%
CSc1ccccc1C(=O)Nc1nc2ccccc2[nH]1	x	73*	-1%	39*	-7%
C=CC(C)(C)c1[nH]c2ccccc2c1C1=C(O)C(=O)C(c2c[nH]c3c(CC=C(C)C)cccc23)=C(O)C1=O	x	x	x	x	14%
N/C(=N/OC(=O)c1ccc(Cl)cc1)c1ncc([N+](=O)[O-])s1	-5%	66*	0%	26*	2%
CCOC(=O)c1ccc(-c2ccc(/C=N/NC(=O)CN(c3cccc(C)c3)S(C)(=O)=O)o2)cc1	-28%	-5	0%	2	4%
O=C(Nc1ccccc1Cl)ON=C1c2ccccc2-c2ccccc21	-55%	45*	0%	23*	-9%
Cc1cc(C)c(OCC(=O)N/N=C/c2ccc3c(c2)OCO3)c(C)c1	-13%	-11	0%	-4	4%
COc1cc(NC(=O)c2cc(-c3ccc4c(c3)OCO4)on2)cc(OC)c1OC	5%	26	-4%	-4	1%
COc1ccccc1CCc1nnc(CCC(=O)N(C)Cc2ccncc2C)o1	1%	8	1%	-1	4%
Cc1coc2cc3oc(=O)c(CCC(=O)N4CCC(C(=O)O)(c5ccccc5)CC4)c(C)c3cc12	8%	-3	-6%	-4	5%
Cc1cccc(NC(=O)c2onc3c2CCCC3)c1C	-14%	116*	u	33*	1%
CC(C)c1cc(C(=O)NC2CCCCC2)no1	4%	11*	-2%	35*	-4%
Cc1ccc(CN2CCN(CC(C)C)C(CCO)C2)s1 (centres undefined)	-3%	82*	0%	39*	0%
O=C(NCC(=O)N1CCCC1)c1ccc(Br)o1	-6%	13	0%	6	7%
CC(=O)Nc1ccc(C(=O)CSc2nnnn2C(C)C)cc1	-4%	81*	-2%	21*	-13%
COc1cc(C(=O)Nc2ccc3c(c2)CCN3C(C)=O)cc(OC)c1OC	x	-2	-2%	-2	3%
CC1CCN(CCOCCOc2ccc(Br)cc2Cl)CC1	-23%	-5	-5%	1	-13%
Cn1ccnc1SCC(=O)Nc1cccc(S(=O)(=O)N2CCCCCC2)c1	x	-5	3%	2	1%
c1nc(Nc2ccc(N3CCOCC3)cc2)c2ccsc2n1	4%	69*	-4%	50*	-19%
Cc1cc(C)c(C)c(OCC(=O)O/N=C(\N)c2cccnc2)c1	6%	0	-5%	6	0%
Cc1cc(C)cc(OCC(=O)OCc2nnc(-c3ccccc3)o2)c1	x	24	-1%	1	-1%
O=C(CCNC(=O)c1ccc([N+](=O)[O-])cc1)NCCc1ccccc1	9%	21	4%	10	3%
COc1ccc2[nH]cc(CCNc3cc(-c4cccnc4)ncn3)c2c1	x	x	x	x	-11%
Cc1ccccc1NS(=O)(=O)c1nnc(NC(=O)C(C)C)s1	3%	-8	9%	9	2%
CCOC(=O)c1sc2ccccc2c1OC(=O)c1ccc(C)cc1	1%	-5	-3%	5	3%
CC(=C/c1ccccc1)/C=N/NC(=O)c1ccc2nc[nH]c2c1	11%	51*	-3%	17*	8%
